From PubChem BioAssay (NCI)
About 83,000 compounds went through this panel and 20% of them were active in at least one assay; those are over-represented in the sample as a whole.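 48-hour exposure, single concentration, 96-well plates; percent growth endpoint where 0 means no net growth. Active: below 10.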 Activity calls are given as the source filed them.

These molecules were tested on HL-60(TB) leukemia (assay: NCI-60 one-dose screen, 48 h (100 = growth as untreated, 0 = no growth, -100 = all killed)). Details: 10 µM unless noted.
`Cn1cc(-c2cc(N)n3nc(-c4c[nH]c5ccccc45)cc3n2)c2cc(Cl)ccc21` was tested, and the growth was -16.2% (active). For `COc1c(F)ccc(C(=O)Nc2ccc3nc(NC(=O)C4CCCN(S(=O)(=O)c5ccc(C(C)(C)C)cc5)C4)sc3c2)c1F` (stereo unspecified), the growth was 66.9% (inactive). For `O=[N+]([O-])c1ccc(-c2nc(-c3ccccc3)c(-c3ccccc3)n2-c2ccc(S(=O)(=O)Nc3ncccn3)cc2)cc1`, the growth was 38.2% (inactive). `O=C(NO)c1ccc(Cn2ccc3c(Nc4ccccc4)ncnc32)cc1` was tested, and the growth was 0.922% (active). `N/C(=N\c1nc2ccccc2s1)NC(=O)Nc1c(Cl)cccc1Cl` was tested, and the growth was 17.9% (inactive). In the case of `Nc1nc2c(F)c(F)c(F)c(F)c2s1`, the growth is reported as 110% (inactive).
